Results taken from PubChem BioAssay (NCI).
This is part of a sample that, as a whole, favours compounds with a hit. Of some 79,000 tested, about 15% had one in any assay. Unmarked numbers belong to inactive results. No stated cut-off is given here; in the data, active means growth inhibition above about 70%; inactive means the rest. Where a SMILES comes first, the peptide text is derived from it.

assay: NCI Yeast Anticancer Drug Screen. Data for the mec2-1 strain (AID 157); details: S. cerevisiae mec2-1 strain, at 50.0 µM, stronger effect = higher value
Procedure, shortened: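 Each compound was tested on mec2-1 yeast, a strain altered in DNA damage repair or cell cycle control. Growth inhibition is reported relative to vehicle.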

| Compound | growth inhibition [%] |
| --- | --- |
| CCOC(=O)CN=NNc1ccc([N+](=O)[O-])cc1 | 8.85 |
| CC(C)(C)CC(C)(C)c1cc2c(O)c(c1)Cc1cc(C(C)(C)CC(C)(C)C)cc(c1O)Cc1cc(C(C)(C)CC(C)(C)C)cc(c1O)Cc1cc(C(C)(C)CC(C)(C)C)cc(c1O)Cc1cc(C(C)(C)CC(C)(C)C)cc(c1O)C2 | 33.4 |
| COC(=O)c1c[nH]c(C=O)c1C | -0.7 |
| COc1cc(C)c(N)cc1N | -16.9 |
| O=C(NCC(=O)N1CCCC1C(=O)OC(=O)C1CCCN1C(=O)CNC(=O)OCc1ccccc1)OCc1ccccc1 (stereo not given) | 1.2 |
| CC(=O)c1cccc(NC(=O)OC2CCCC(C)C2)c1 (stereo not given) | 60.7 |
| Cc1cc(=O)[nH]c(NN2C(Cl)C(=O)C2c2cccc(Cl)c2)n1 (stereo not given) | -34.1 |
| CN(C)/C=C(/N=C(C#N)C#N)C1OCCO1 | 8.55 |
| O=C(Nc1cccc2c1[nH]c1c(-c3ccccc3)nccc12)c1ccccc1[N+](=O)[O-] | 45.1 |
| CC[n+]1c(-c2ccccc2)c2cc(NCCCN)ccc2c2ccc(N)cc21 | 15.8 |
| COc1ccc(CC[N+]2=Cc3cc(OC)c(OC)cc3CC2)cc1OC | -2.8 |
| CC(C)CC(NC(=O)C(NC(=O)C(N)C(C)O)C(C)C)C(=O)O (stereo not drawn) (H-Thr-Val-Leu-OH; configuration not given here) | 3.1 |
| CN1CCOC(=O)C(C#N)=C1c1ccccc1 | 6.95 |
| CCN(CC)CCn1c2ccccc2c(=O)c2c(O)ccc(O)c21 | -1.3 |
| NC(Cc1ccccc1)C(=O)Nc1ccccc1 (stereo not given) | -16 |
| C[N+](C)(C)C1=CC=CC=C1.Br[Br-]Br | -29.6 |
| O=c1c2cc([N+](=O)[O-])ccc2[nH]n1Cc1ccccn1 | 10.2 |
| Clc1cc(Cl)cc(Nc2nc3ccccc3nc2-c2cccs2)c1 | -14 |
| CCC(=O)OC1CCC2(C)C(=CCC3C2CCC2(C)C(C(C)CCCC(C)C)CCC32)C1 (stereo not given) | 7.6 |
| C=CCNC(=O)OCCCl | -1.45 |

| Compound | growth inhibition [%] |
| --- | --- |
| Oc1c(N=Nc2ccccc2)c2ccccc2c2ccc3ccccc3c12 | -13.7 |
| NNCCSC1CCCCC1 | 22.1 |
| CC(=O)c1ccc(OC(=O)Nc2ccc(Cl)cc2)cc1 | 10.1 |
| CN(C)c1ccc(-c2nc(N)nc3c2CCCC3)cc1 | -12.2 |
| O=C1/C(=C/c2ccc3c(c2)CCC3)Cc2cc3c(cc21)CCC3 | 11.7 |
| CCCCCCC(=O)OCC | -3.4 |
| Cc1ccc(C(C)C)c(O)c1NC(=S)N/N=C\c1cc(Cl)ccc1O | 22.8 |
| O=C(O)c1cc(-c2ccccc2Cl)nc2cc3ccccc3cc12 | -19.7 |
| CC1=NN(c2ccccc2)C(=O)/C1=C\c1ccccc1 | 16.9 |
| CC(C)C(=O)CC(c1ccc(Cl)cc1)N1N=C(C(C)C)CC1c1ccc(Cl)cc1 (stereo not given) | 15.2 |
| COC(=O)CN(c1c(C)cc(C)c(N)c1C)S(=O)(=O)c1ccccc1 | 15.9 |
| COc1ccc(C(=O)C2CC(=O)NC2=O)cc1 (stereo not given) | -5.95 |
| NS(=O)(=O)c1ccc(NC(=S)/N=C\c2c(O)[nH]c(=O)[nH]c2=O)cc1 | -16.3 |
| COc1ccc2c(c1)C(C)(C(N)=O)CCC2 (stereo not given) | 4.8 |
| COc1c2occc2c(Br)c2ccc(=O)oc12 | 0.35 |
| COC(=O)C1N=CSCC1(C)O (stereo not given) | 15.3 |
| CC(=O)OCC1OC(n2cc(CBr)nn2)C(OC(C)=O)C(OC(C)=O)C1OC(C)=O (stereo not given) | 4.9 |
| CCOC(=O)/C(=C(/N)C1OC(COC(c2ccccc2)(c2ccccc2)c2ccccc2)C2OC(C)(C)OC12)C1CC(=O)N(C)C1=O (stereo not given) | 16.1 |
| COc1ccc(C(O)c2ccc(C)cc2)cc1 (stereo not given) | -4.2 |
| CN=S(=O)(OCCCCOS(=O)(=NC)c1ccc(C)cc1)c1ccc(C)cc1 (stereo not given) | -14.4 |
